From the supplement of paper PMC11006884
Of roughly 6,500 targets only a part is listed; those with a hit were picked by preference. About 2% of all pairs of compound and target were hits.

Compound: COC(=O)C#Cc1ccccc1 [methyl 3-phenylpropiolate]
Assay: log2 ratio of iodoacetamide-alkyne labeling of the cysteine site, DMSO over compound (competition); higher = stronger covalent engagement of the cysteine by the compound, active = 1 or more
Conditions: 500 µM; treatment time 1 h; system: HEK293T cell lysate
In short: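 The log2 competition ratio per cysteine is defined as mean reporter intensity in control channels over mean reporter intensity in compound channels. Lysate from HEK293T cells (2 mg/mL) received electrophile (500 µM) or vehicle for 1 h at ambient temperature, followed by iodoacetamide alkyne for 1 h. Samples were clicked to sCIP-TMT reagents, pooled, trypsin-digested overnight at 37 °C, streptavidin-enriched, acid-eluted and run on Orbitrap Eclipse LC-MS/MS with FAIMS, with quantification in FragPipe. Three replicates with duplicate channels were used, and any cysteine quantified in only one replicate was excluded.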

UniProt P46940, sequence (P46940 whole entry, looked up): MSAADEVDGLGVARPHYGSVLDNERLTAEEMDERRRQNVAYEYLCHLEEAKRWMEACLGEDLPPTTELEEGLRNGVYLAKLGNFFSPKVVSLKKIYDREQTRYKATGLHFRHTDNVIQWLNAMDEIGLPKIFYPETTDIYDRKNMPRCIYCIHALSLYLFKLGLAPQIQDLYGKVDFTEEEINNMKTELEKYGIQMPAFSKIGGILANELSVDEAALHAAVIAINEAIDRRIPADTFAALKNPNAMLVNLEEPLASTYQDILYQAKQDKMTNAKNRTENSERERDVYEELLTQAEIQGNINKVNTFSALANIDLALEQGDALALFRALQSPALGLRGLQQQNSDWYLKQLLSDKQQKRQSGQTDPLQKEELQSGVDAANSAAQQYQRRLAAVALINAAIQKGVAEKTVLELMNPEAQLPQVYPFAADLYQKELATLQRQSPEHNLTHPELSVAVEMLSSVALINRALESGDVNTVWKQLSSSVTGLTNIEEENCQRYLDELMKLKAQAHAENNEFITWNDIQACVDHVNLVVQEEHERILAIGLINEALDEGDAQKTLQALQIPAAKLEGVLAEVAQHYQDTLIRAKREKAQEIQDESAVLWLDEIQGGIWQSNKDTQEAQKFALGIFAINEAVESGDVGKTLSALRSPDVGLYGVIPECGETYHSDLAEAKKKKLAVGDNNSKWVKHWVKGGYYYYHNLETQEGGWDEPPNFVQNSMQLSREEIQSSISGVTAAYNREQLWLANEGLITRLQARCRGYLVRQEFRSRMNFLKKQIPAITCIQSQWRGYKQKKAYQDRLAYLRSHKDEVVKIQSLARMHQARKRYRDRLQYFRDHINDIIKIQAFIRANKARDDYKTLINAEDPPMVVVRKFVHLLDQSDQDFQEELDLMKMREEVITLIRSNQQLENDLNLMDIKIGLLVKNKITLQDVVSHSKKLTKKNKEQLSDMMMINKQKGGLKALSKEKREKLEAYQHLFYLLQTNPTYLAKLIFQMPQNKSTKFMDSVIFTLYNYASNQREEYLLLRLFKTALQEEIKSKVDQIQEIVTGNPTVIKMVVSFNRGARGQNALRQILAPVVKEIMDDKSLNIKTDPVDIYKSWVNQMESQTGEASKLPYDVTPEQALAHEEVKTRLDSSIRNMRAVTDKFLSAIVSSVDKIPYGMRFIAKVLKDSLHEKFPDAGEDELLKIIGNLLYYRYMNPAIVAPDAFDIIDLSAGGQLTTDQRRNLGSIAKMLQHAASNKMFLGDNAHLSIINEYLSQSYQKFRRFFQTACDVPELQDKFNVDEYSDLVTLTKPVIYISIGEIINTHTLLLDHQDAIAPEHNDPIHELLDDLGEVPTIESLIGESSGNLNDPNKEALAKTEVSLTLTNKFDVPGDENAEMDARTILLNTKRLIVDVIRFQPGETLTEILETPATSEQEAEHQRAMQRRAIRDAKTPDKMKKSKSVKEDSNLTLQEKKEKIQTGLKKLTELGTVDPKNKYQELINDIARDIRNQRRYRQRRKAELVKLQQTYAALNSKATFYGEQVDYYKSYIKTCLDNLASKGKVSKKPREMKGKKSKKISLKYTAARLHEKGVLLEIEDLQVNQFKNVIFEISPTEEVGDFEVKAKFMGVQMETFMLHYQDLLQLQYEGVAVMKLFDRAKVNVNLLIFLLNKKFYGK
UniProt P18754, sequence (P18754 whole entry, looked up): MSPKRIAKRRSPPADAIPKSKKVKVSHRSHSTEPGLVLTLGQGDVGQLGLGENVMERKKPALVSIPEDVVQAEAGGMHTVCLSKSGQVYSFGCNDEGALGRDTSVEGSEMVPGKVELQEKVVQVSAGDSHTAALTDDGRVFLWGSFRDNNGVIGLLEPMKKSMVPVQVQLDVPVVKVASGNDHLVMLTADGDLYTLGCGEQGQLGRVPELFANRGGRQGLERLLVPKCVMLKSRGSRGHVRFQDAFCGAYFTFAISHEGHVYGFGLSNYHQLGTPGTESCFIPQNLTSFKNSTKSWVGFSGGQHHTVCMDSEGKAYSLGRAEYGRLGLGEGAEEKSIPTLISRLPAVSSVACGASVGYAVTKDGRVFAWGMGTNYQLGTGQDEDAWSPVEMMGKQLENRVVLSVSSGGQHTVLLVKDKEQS
UniProt P45880, sequence (P45880 whole entry, looked up): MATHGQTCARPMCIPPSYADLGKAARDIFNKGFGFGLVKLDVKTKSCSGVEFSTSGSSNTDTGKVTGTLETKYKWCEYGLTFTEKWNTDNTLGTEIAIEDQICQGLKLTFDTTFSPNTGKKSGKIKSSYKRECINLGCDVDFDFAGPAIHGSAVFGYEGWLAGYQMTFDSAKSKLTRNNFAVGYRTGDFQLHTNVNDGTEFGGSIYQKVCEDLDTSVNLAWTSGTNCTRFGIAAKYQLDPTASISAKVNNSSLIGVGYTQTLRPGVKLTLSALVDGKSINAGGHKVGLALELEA
UniProt P11310, sequence (P11310 whole entry, looked up): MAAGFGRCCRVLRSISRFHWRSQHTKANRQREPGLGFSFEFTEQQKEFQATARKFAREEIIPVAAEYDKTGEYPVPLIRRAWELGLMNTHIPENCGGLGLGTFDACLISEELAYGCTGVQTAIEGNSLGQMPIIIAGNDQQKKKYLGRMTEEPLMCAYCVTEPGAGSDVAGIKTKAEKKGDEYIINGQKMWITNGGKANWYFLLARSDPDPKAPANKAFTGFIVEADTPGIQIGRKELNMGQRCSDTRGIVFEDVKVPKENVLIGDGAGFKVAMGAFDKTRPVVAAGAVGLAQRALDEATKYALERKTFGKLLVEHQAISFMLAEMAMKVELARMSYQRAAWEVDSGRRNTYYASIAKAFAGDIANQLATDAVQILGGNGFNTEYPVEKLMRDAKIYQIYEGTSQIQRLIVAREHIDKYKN
UniProt P23508, sequence (P23508 whole entry): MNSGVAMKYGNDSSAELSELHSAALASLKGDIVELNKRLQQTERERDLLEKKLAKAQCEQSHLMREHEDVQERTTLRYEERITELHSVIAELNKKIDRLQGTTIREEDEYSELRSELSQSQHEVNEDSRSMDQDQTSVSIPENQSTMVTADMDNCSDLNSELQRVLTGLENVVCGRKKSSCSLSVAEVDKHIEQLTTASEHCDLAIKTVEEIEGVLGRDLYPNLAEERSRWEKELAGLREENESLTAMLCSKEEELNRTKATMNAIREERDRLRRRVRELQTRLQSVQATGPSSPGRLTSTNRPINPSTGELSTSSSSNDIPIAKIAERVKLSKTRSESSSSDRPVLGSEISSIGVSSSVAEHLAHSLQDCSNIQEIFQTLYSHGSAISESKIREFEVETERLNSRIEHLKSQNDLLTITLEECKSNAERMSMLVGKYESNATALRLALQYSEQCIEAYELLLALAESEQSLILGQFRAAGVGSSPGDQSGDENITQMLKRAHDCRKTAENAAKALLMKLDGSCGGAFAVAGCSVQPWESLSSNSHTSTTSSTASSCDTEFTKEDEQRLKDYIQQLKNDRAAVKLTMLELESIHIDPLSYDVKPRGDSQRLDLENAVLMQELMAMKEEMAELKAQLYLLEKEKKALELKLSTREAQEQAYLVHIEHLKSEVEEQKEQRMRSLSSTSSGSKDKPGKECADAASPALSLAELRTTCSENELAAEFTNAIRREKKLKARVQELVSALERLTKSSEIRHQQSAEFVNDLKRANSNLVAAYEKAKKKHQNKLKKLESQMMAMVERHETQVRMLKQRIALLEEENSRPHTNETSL
UniProt P52306, sequence (P52306 whole entry, looked up): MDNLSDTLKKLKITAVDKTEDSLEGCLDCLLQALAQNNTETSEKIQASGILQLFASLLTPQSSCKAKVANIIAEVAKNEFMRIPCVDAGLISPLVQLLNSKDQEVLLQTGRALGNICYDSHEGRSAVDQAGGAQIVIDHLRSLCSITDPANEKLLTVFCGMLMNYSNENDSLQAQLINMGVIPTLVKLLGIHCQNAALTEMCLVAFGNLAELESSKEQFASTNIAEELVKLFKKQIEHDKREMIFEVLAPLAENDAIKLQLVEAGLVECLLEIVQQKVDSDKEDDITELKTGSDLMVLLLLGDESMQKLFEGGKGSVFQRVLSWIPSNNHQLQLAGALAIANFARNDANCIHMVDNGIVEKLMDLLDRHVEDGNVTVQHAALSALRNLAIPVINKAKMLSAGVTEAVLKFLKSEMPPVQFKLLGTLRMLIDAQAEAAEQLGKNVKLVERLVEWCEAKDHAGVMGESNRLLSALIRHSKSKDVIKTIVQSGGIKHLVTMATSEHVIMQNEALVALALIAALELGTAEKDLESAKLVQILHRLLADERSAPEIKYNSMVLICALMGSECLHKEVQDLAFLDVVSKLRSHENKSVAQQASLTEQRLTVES
UniProt P42765, sequence (P42765 whole entry, looked up): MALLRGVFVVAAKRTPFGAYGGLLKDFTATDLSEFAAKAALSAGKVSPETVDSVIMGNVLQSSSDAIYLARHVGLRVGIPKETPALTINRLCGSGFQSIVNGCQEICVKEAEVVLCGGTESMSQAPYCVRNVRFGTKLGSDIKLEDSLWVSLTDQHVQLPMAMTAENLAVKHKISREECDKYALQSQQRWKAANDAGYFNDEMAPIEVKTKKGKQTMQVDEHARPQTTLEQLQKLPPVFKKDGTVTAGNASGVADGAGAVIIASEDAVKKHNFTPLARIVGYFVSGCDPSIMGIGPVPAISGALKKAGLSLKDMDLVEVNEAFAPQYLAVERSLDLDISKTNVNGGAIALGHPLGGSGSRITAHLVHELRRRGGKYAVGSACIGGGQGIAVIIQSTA
UniProt O95336, sequence (O95336 whole entry, looked up): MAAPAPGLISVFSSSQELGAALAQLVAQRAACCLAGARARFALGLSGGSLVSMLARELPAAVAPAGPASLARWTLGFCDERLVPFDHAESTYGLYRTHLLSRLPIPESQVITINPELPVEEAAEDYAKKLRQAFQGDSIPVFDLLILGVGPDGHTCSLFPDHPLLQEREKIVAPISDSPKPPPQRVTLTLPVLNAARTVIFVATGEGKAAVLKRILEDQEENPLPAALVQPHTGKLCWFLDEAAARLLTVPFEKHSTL

Target | log2 ratio of iodoacetamide-alkyne labeling
VDAC2 C13 (UniProt P45880) | 1.11 (active)
ACADM C156 (UniProt P11310) | 0.666 (inactive)
MCC C714 (UniProt P23508) | 0.565 (inactive)
MTOR C300 (UniProt P42345) | 0.376 (inactive)
PTPN2 C330 (UniProt P17706) | 0.608 (inactive)
IQGAP1 C781 (UniProt P46940) | 0.821 (inactive)
CRKL C249 (UniProt P46109) | 1.61 (active)
PRKCSH C500 (UniProt P14314) | 0.513 (inactive)
RAP1GDS1 C85 (UniProt P52306) | 0.197 (inactive)
PGLS C32 (UniProt O95336) | 0.724 (inactive)
RANGAP1 C303 (UniProt P46060) | 0.47 (inactive)
RCC1 C93 (UniProt P18754) | 0.14 (inactive)
ACAA2 C128 (UniProt P42765) | 1.22 (active)
IGF2R C2232 (UniProt P11717) | 1.08 (active)
UniProt P25705_C244 | 0.205 (inactive)
